Screens deposited in PubChem BioAssay by several laboratories.
tim10-1 inh – growth inhibitors of tim10-1 mutant yeast, primary screen, luminescence, uHTS | AID 463190, 2010 | hit rate 2.2% among 330,000 | inhibition, % at 20 µM | S. cerevisiae tim10-1 ts strain growth, BacTiter-Glo, 24 h;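 active = inhibition of at least 40%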;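 note: mutant grown at 25 °C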
tim23-1 inh – growth inhibitors of tim23-1 mutant yeast, primary screen, luminescence, uHTS | AID 463212, 2010 | S. cerevisiae tim23-1 growth, BacTiter-Glo luminescence, 24 h | hit rate 1.3% among 330,000 | inhibition, % at 20 µM;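 active = growth inhibition of the mutant yeast at or above 50%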;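 note: temperature-sensitive mutant grown at 25 °C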
NLRP3 yeast inh – NALP3 inflammasome inhibitors in reconstituted yeast, primary screen, luminescence, uHTS; Yeast reconstituted NLRP3/ASC/caspase-1, beta-gal luminescence, 24 h; inhibition, % at 10 µM; hit rate 0.39% among 330,000; AID 2825, 2010;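 active = inhibition of 50% or more; inactive = inhibition below 50%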
TIM10 inh – growth inhibitors of isogenic TIM10 control yeast, primary screen, counter-screen for tim10-1 yeast inhibitor project, luminescence, uHTS. S. cerevisiae TIM10 strain growth, BacTiter-Glo luminescence, 24 h. inhibition, % at 10 µM. hit rate 1.4% among 330,000;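 active = inhibition of 40% or more at the single tested concentration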;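 note: wild-type TIM10 isogenic control strain grown at permissive 25 °C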
SKKanGAS inh – S. pyogenes SKKanGAS growth inhibitors in kanamycin, primary screen, streptokinase expression inhibitor project, SKKanGAS strain, BacTiter-Glo luminescence | 6 h | inhibition, % at 7.5 µM | hit rate 1.3% among 300,000;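 active = mean replicate score, as percent of positive control median, at least 50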;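 note: strain carries kanamycin resistance gene driven by streptokinase promoter and grows in 40 µg/ml kanamycin; loss of luminescence reflects streptokinase promoter inhibition or plain growth inhibition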
tim10-1 conf – growth inhibitors of tim10-1 mutant yeast, confirmation, single concentration, luminescence, S. cerevisiae; shares compounds with tim10-1 inh; S. cerevisiae tim10-1 ts strain growth, BacTiter-Glo, 24 h; inhibition, % at 20 µM; hit rate 56% among 7,400;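 active = inhibition of yeast growth at or above a set limit in either of two repeat tests at 20 µM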;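 note: tim10-1 mutant grown at permissive 25 °C to find synthetic lethal compounds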
tim10 confirm – growth inhibitors of wild-type TIM10 yeast, confirmation, counter-screen for tim10-1 synthetic lethality project, single concentration, luminescence, S. cerevisiae; S. cerevisiae tim10 strain growth, BacTiter-Glo luminescence, 24 h; hit rate 63% among 4,600; AID 463215, 2010; inhibition, % at 10 µM; shares compounds with TIM10 inh;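 active = inhibition of yeast growth at or above a set limit in either of two replicates at 10 µM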; note: this counterscreen used the strain with wild-type TIM10
Each line names hits and unclear results; the compound was inactive in the other large screens (follow-up assays come after a bar, where shown). This is a sample that favours compounds with a hit; in the whole collection about 4.6% have one here.

O=C(NC(=S)Nc1ccc2c(c1)OCCO2)c1ccccc1F	none
Cc1ccsc1/C=N/NC(=S)NCCc1ccccc1	tim10-1 inh 54, TIM10 inh 41 | tim10-1 conf inactive | tim10 confirm 44
COc1ccc(Cn2c(-c3ccc(Br)cc3)c[n+]3ccccc23)cc1	tim10-1 inh 48, TIM10 inh 55 | tim10-1 conf 30 | tim10 confirm inactive
COc1ccccc1N1CCN(C(=O)c2sc3nc(-c4ccccc4)cn3c2C)CC1	none
CCCn1c(/C=C/c2ccccc2)nc2ccccc21	tim10-1 inh 42, TIM10 inh 42 | tim10-1 conf inactive | tim10 confirm inactive
Cc1nnc(-c2cccc(Br)c2)c2cn(-c3ccccc3Cl)nc12	tim10-1 inh 51, TIM10 inh 51 | tim10-1 conf 39 | tim10 confirm 50
O=C(/C=C/c1cn(-c2ccccc2)nc1-c1cccnc1)c1ccco1	tim10-1 inh 57, TIM10 inh 48 | tim10-1 conf 48 | tim10 confirm 41
N/C(Cc1ccc(Cl)cc1Cl)=N\OC(=O)c1cccs1	tim10-1 inh 73, TIM10 inh 86 | tim10-1 conf 37 | tim10 confirm 86
Cc1nn(-c2ccccc2)c(Cl)c1/C=C/C(=O)c1ccccc1	tim10-1 inh 41, TIM10 inh 46 | tim10-1 conf 48 | tim10 confirm 40
CN(C)CCCN(C(=O)c1ccc(Cl)s1)c1nc2cc3c(cc2s1)OCO3	tim10-1 inh 48, TIM10 inh 42 | tim10-1 conf 46 | tim10 confirm inactive
CN=C(Nc1ccc(Br)cc1)SC1CC(=O)N(c2ccc(OC)cc2)C1=O (configuration not stated)	tim10-1 inh 41, TIM10 inh 45 | tim10-1 conf inactive | tim10 confirm inactive
N/C(Cc1ccc(Cl)cc1Cl)=N\OC(=O)Cc1cccs1	tim10-1 inh 48, TIM10 inh 49 | tim10-1 conf 38 | tim10 confirm inactive
COc1ccc(/C=C/C(=O)c2cc(F)ccc2OC(=O)c2ccccc2)cc1OC	tim10-1 inh 52, TIM10 inh 48 | tim10-1 conf 48 | tim10 confirm inactive
CCCCCC1CC(CC(=O)Nc2nncs2)C(=O)O1 (configuration not stated)	TIM10 inh 45 | tim10-1 conf 37 | tim10 confirm 31
C=C1C(=O)O[C@@H]2[C@H]3O[C@]3(C)CC/C=C(\C)CC[C@@H]12	tim10-1 inh 54, TIM10 inh 49 (no result: SKKanGAS inh) | tim10-1 conf 38 | tim10 confirm 53
CCN1CCN(CC(=O)Nc2c(OC)cccc2OC)CC1	none
COc1ccc(C(C(=O)NC2CCCC2)N(C(=O)c2csnn2)C2CCCC2)cc1 (configuration not stated)	none
O=C1Nc2ccccc2/C1=C/c1cccnc1	tim10-1 inh 49, TIM10 inh 51 | tim10-1 conf 36 | tim10 confirm 32
CC(=O)Nc1ccc(S(=O)(=O)N2CCSc3ccccc32)cc1	none (no result: SKKanGAS inh)
Cc1cc(C)c2c(=O)n(CC(=O)Nc3ccc(Cl)cc3)sc2n1	tim10-1 inh 91, TIM10 inh 86 | tim10-1 conf 93 | tim10 confirm 96
COc1ccc(C(C)(C)C)cc1NC(=O)C1CC(=O)N(C2CCCC2)C1 (configuration not stated)	none (no result: SKKanGAS inh)
Cc1ccccc1NC1=NC(=S)N(c2ccccc2)C12CCCCC2	tim10-1 inh 54, TIM10 inh 50 | tim10-1 conf 46 | tim10 confirm inactive
COc1ccc(N=Cc2cc(Cl)ccc2O)cc1Cl	none
CCn1c(C(=O)O)c(CC(=O)Nc2ccccc2OC)c2ccccc21	none
COc1ccc2c(c1OC)C(=O)N1N=C(c3ccc(Br)cc3)CC21 (configuration not stated)	tim10-1 inh 48, TIM10 inh 40 | tim10-1 conf 40 | tim10 confirm inactive
COCCN1C(=O)C(=O)/C(=C(/O)c2ccc(S(=O)(=O)N3CCOCC3)cc2)C1c1cccc(OC)c1 (configuration not stated)	none
O=C(NCc1ccccc1)c1cccc(COc2cccc(Cl)c2)c1	tim10-1 inh 45, TIM10 inh 43 | tim10-1 conf 40 | tim10 confirm 34
Cn1c2ccccc2c(=O)c2c(=O)n(-c3ccccc3)c(-c3ccc(C(C)(C)C)cc3)nc21	tim10-1 inh 48, TIM10 inh 82 | tim10-1 conf inactive | tim10 confirm inactive
O=C(NC(=S)N(Cc1ccccc1)Cc1ccccc1)c1ccccc1F	tim10-1 inh 50, TIM10 inh 59, SKKanGAS inh 94 | tim10-1 conf 38 | tim10 confirm 44
O=C(C[n+]1cn(C(F)F)c2ccccc21)c1ccc(OC(F)F)cc1	tim10-1 inh 56, TIM10 inh 53 | tim10-1 conf 47 | tim10 confirm 39
CCNC(=O)O/N=C1\CCCCC1c1ccc([N+](=O)[O-])cc1[N+](=O)[O-] (configuration not stated)	none
O=C(NCCc1ccccc1Cl)c1ccc2nc3ccccc3c(=O)n2c1	none
N#C/C(=C/c1ccc(N2CCCCC2)o1)c1cccc(F)c1	tim10-1 inh 55, TIM10 inh 46 | tim10-1 conf 51 | tim10 confirm inactive
Cc1nn(CCC(N)=S)c2nc(-c3cccs3)cc(C(F)(F)F)c12	tim10-1 inh 44, TIM10 inh 55 | tim10-1 conf 41 | tim10 confirm 41
COc1ccc(S(=O)(=O)N2CCOCC2)cc1NC(=O)CNC(=O)c1cccs1	none (no result: SKKanGAS inh)
Cc1cc(C(=O)NCC23CC4CC(CC(C4)C2)C3)c(C)o1	tim10-1 inh 45, TIM10 inh 40 | tim10-1 conf inactive | tim10 confirm 34
CCCC(=O)Nc1nc(C)c(-c2csc(Nc3ccccc3C)n2)s1	none
N#Cc1cccc2c1-c1ccccc1/C2=N/NC(N)=S	tim10-1 inh 52, TIM10 inh 47 | tim10-1 conf 41 | tim10 confirm 56
CC(C)(C)NC(=O)C(c1ccc(-c2ccccc2)cc1)N(C[C@H]1CC[C@@H]([C@@H]2CC[C@H](CO)O2)O1)C(=O)c1ccccc1F (some centres not stated)	none (no result: NLRP3 yeast inh, SKKanGAS inh)
O=C(COC(=O)c1cccs1)Nc1cccc(Cl)c1	none (no result: SKKanGAS inh)
Cc1ccc(CNC(=O)C2CCCN(c3nc4ccccc4o3)C2)cc1 (configuration not stated)	none
